# Experimental data as given in the supplement of paper PMC10338343.
# ± gives the standard deviation.
# What was measured:
# [1] = system: MILI (PIWIL2) piRISC loaded with L1MC piRNA (26 nt); experiment: pre-steady-state target cleavage rate (min^-1); guide: L1MC piRNA 5'p-UAACUAAAUACUAUGCAAGCUGUAGG; higher = faster piRNA-guided slicing of the target;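 note: 1 nM active piRISC with 0.1 nM target library at 33 °C single turnover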
# How it was run: (§1)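 Cleave-'n-Seq measured uncleaved targets by sequencing after a transcribed, DNA-blocked target RNA library […] was mixed with 1 nM active affinity-purified piRISC holding one synthetic guide, with or without 500 nM GTSF1 partner protein, at 33 °C in HEPES–potassium acetate buffer for 0–8 or 0–960 min. Counts were normalised to depth and to weakly complementary targets, three trials were pooled, and k3 was capped at 0.0001 min^-1. A burst-and-steady-state fit gave the pre-steady-state cleavage rate.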
# [2] = system: EfPiwi piRISC loaded with L1MC piRNA (26 nt); experiment: pre-steady-state target cleavage rate (min^-1); auxiliary factor: 500 nM Ephydatia muelleri Gtsf1; guide: L1MC piRNA 5'p-UAACUAAAUACUAUGCAAGCUGUAGG; MIWI and MILI are mouse PIWI proteins and EfPiwi is from a freshwater sponge; tags in brackets are library labels; higher = faster piRNA-guided slicing of the target
# How it was run: as §1
# [3] = auxiliary factor: 500 nM mouse GTSF1
# [4] = auxiliary factor: none (no GTSF1)
sequence,measurement,setting,value
UCCUGGAUGAGCUUGCAUAGUAUUUUGUUA,pre-steady-state target cleavage rate,[1]; [3],0.204 ± 0.04
same,pre-steady-state target cleavage rate,[1]; [4],0.00454 ± 0.0024
same,pre-steady-state target cleavage rate,[2],0.00491 ± 0.0017
UCCUGGAUCAGCUUGCACAGUAUUUAGUUA,pre-steady-state target cleavage rate,[1]; [3],0.157 ± 0.015
same,pre-steady-state target cleavage rate,[1]; [4],0.0116 ± 0.003
same,pre-steady-state target cleavage rate,[2],0.0672 ± 0.016
UCCUGGAUCAGCUUGCAUAGUAUUUAUUUA,pre-steady-state target cleavage rate,[1]; [3],0.0819 ± 0.017
same,pre-steady-state target cleavage rate,[1]; [4],0.00658 ± 0.0024
same,pre-steady-state target cleavage rate,[2],0.00293 ± 0.0028
UCCUCCUACAGCUAGCUUAGUAUUUAGUUA,pre-steady-state target cleavage rate,[1]; [3],0.206 ± 0.017
same,pre-steady-state target cleavage rate,[1]; [4],0.00491 ± 0.0019
same,pre-steady-state target cleavage rate,[2],0.00997 ± 0.0038
UCCUGGAACAGGUUGCAUAGUAAUUAGUUA,pre-steady-state target cleavage rate,[1]; [3],0.206 ± 0.017
same,pre-steady-state target cleavage rate,[1]; [4],0.0075 ± 0.0018
same,pre-steady-state target cleavage rate,[2],0.0061 ± 0.0024
UCCUGGAUCAGCUAGCAAAGUAUUUAGUUA,pre-steady-state target cleavage rate,[1]; [3],0.0976 ± 0.012
same,pre-steady-state target cleavage rate,[1]; [4],0.00566 ± 0.0019
same,pre-steady-state target cleavage rate,[2],0.00308 ± 0.0029
UCCUGGAUGAGCUUGCAUAGUAUUCAGUUA,pre-steady-state target cleavage rate,[1]; [3],0.136 ± 0.026
same,pre-steady-state target cleavage rate,[1]; [4],0.00552 ± 0.0023
same,pre-steady-state target cleavage rate,[2],0.00256 ± 0.0023
UCCUGGAAGAGCUUGCAUUGUAUUUAGUUA,pre-steady-state target cleavage rate,[1]; [3],0.208 ± 0.011
same,pre-steady-state target cleavage rate,[1]; [4],0.00838 ± 0.0031
same,pre-steady-state target cleavage rate,[2],0.0104 ± 0.0029
UCCUGGAUGAGCUUGCAUAGUAUUUAAGUUA,pre-steady-state target cleavage rate,[1]; [3],0.153 ± 0.025
same,pre-steady-state target cleavage rate,[1]; [4],0.00993 ± 0.0029
same,pre-steady-state target cleavage rate,[2],0.0082 ± 0.0031
UCCUGGAUGAGUUUGCAUAGUAUUUAGUUA,pre-steady-state target cleavage rate,[1]; [3],0.17 ± 0.023
same,pre-steady-state target cleavage rate,[1]; [4],0.0059 ± 0.0028
same,pre-steady-state target cleavage rate,[2],0.0219 ± 0.006
UCCUGGAACUCCUUGCAUAGUAUUUAGUAA,pre-steady-state target cleavage rate,[1]; [3],0.169 ± 0.02
same,pre-steady-state target cleavage rate,[1]; [4],0.00259 ± 0.0025
same,pre-steady-state target cleavage rate,[2],0.00371 ± 0.0017
UCCUGCUACAGCUCUGCAUAGUAUUUAGUUA,pre-steady-state target cleavage rate,[1]; [3],0.25 ± 0.016
same,pre-steady-state target cleavage rate,[1]; [4],0.00983 ± 0.0027
same,pre-steady-state target cleavage rate,[2],0.0151 ± 0.0038
UCCUGCUAGAGGUUGCAUAGUAUUUAGUUA,pre-steady-state target cleavage rate,[1]; [3],0.2 ± 0.011
same,pre-steady-state target cleavage rate,[1]; [4],0.0085 ± 0.0026
same,pre-steady-state target cleavage rate,[2],0.00977 ± 0.0027
UCCUGCUUCAGCUUGCAUACUAUUUAGUUA,pre-steady-state target cleavage rate,[1]; [3],0.0698 ± 0.01
same,pre-steady-state target cleavage rate,[1]; [4],0.00358 ± 0.002
same,pre-steady-state target cleavage rate,[2],0.00801 ± 0.0025
UCCUGCAACAGCUUGCUUAGUAUUUAGUUA,pre-steady-state target cleavage rate,[1]; [3],0.293 ± 0.016
same,pre-steady-state target cleavage rate,[1]; [4],0.00661 ± 0.0026
same,pre-steady-state target cleavage rate,[2],0.0143 ± 0.0036
UCCUGGAUCAGGUUGCAUAGUAUUUAGUUA,pre-steady-state target cleavage rate,[1]; [3],0.182 ± 0.02
same,pre-steady-state target cleavage rate,[1]; [4],0.00807 ± 0.0024
same,pre-steady-state target cleavage rate,[2],0.0232 ± 0.0061
UCCUGGAUGUGCUUGCAAAGUAUUUAGUUA,pre-steady-state target cleavage rate,[1]; [3],0.0492 ± 0.011
same,pre-steady-state target cleavage rate,[1]; [4],0.00756 ± 0.0024
same,pre-steady-state target cleavage rate,[2],0.00905 ± 0.0036
UCCUCCUACAGCUUGCAUAGUAUUUCAGUUA,pre-steady-state target cleavage rate,[1]; [3],0.463 ± 0.073
same,pre-steady-state target cleavage rate,[1]; [4],0.0049 ± 0.0029
same,pre-steady-state target cleavage rate,[2],0.00437 ± 0.0022
UCCUGCUACAGCUUGAUAGUAUUUAGUUA,pre-steady-state target cleavage rate,[1]; [3],0.133 ± 0.017
same,pre-steady-state target cleavage rate,[1]; [4],0.00396 ± 0.0021
same,pre-steady-state target cleavage rate,[2],0.00658 ± 0.0031
UCCUCCUACAGCUUGCAUAGUAUUUUGUUA,pre-steady-state target cleavage rate,[1]; [3],0.177 ± 0.023
same,pre-steady-state target cleavage rate,[1]; [4],0.0036 ± 0.0022
same,pre-steady-state target cleavage rate,[2],0.00791 ± 0.0033
UCCUGCUACAGCUUUCAUAGUAUUUAGUUA,pre-steady-state target cleavage rate,[1]; [3],0.188 ± 0.021
same,pre-steady-state target cleavage rate,[1]; [4],0.00503 ± 0.0022
same,pre-steady-state target cleavage rate,[2],0.00701 ± 0.0022
UCCUGCAACAGCUUGCAAAGUAUUUAGUUA,pre-steady-state target cleavage rate,[1]; [3],0.166 ± 0.012
same,pre-steady-state target cleavage rate,[1]; [4],0.00683 ± 0.0024
same,pre-steady-state target cleavage rate,[2],0.022 ± 0.0052
UCCUGGAUGUCGUAGCAUAGUAUUUAGUUA,pre-steady-state target cleavage rate,[1]; [3],0.0554 ± 0.011
same,pre-steady-state target cleavage rate,[1]; [4],0.00344 ± 0.0024
same,pre-steady-state target cleavage rate,[2],0.00385 ± 0.0025
UCCUGGAACAGGAAGCAUAGUAUUUAGUUA,pre-steady-state target cleavage rate,[1]; [3],0.199 ± 0.016
same,pre-steady-state target cleavage rate,[1]; [4],0.00491 ± 0.0024
same,pre-steady-state target cleavage rate,[2],0.00471 ± 0.002
UCCUCGCUACAGCUUGCAUAGUAUUUAGUUA,pre-steady-state target cleavage rate,[1]; [3],0.276 ± 0.02
same,pre-steady-state target cleavage rate,[1]; [4],0.00839 ± 0.0032
same,pre-steady-state target cleavage rate,[2],0.0505 ± 0.017
